Assay outcomes (PubChem)
Most compounds without a hit are left out; they make up all but 3.2% or so of the library.
Tau fluor counter: counter-screen for tau fibril formation inhibitors. tau K18 P301L Alexa594 fluorescence, heparin fibrillization. Potency, µM (top dose mostly 57.7 µM). hit rate 0.93% among 280,000. AID 1463; further: nearly all actives have a fitted effect of over 55% in size
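Human K18 P301L tau (15 uM unlabeled plus 0.24 uM Alexa 594-labeled, final) in 100 mM sodium acetate pH 7 was mixed with compound and 20 uM heparin and incubated 6 hr at 37 C.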
Lamin A splicing: modulators of lamin A splicing. Potency, µM (top dose mostly 46.1 µM), most hits filed as inhibitors. HeLa LMNA splicing GFP/RFP minigene ratio, 48 h. hit rate 0.01% among 200,000; active means well fitted inhibition curve with a large enough effect in the signal ratio, with a control signal flat, not every such curve was filed as active; inconclusive means small, poorly fitted or top-dose-only effect, or effect the other way, or a change in a side signal; the % refers to the signal ratio
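S3 HeLa stable clones carrying a lamin A-EGFP splicing minigene plus DsRed2 were seeded at 600 cells/well in Opti-MEM with 2% FBS, pin-dosed and incubated 48 h at 37°C. Acumen cytometry (488 nm) gave the GFP/RFP total-intensity ratio.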
JMJD2E inh: JMJD2E (human) inhibition; B2RXH2; JMJD2E catalytic domain, FDH-coupled NADH fluorescence (FDH is formaldehyde dehydrogenase); Potency, µM (doses to about 57.1 µM), usual class: inhibitors; hit rate 1.6% among 230,000; active means well fitted inhibition curve with a large enough effect, not every such curve was filed as active; inconclusive means small, poorly fitted or top-dose-only effect, or another doubt; inactive means no such curve, though single readings can be large or run the other way; further: nearly all actives have a fitted effect of over 50% in size
Target sequence (B2RXH2 1-337 limits assumed): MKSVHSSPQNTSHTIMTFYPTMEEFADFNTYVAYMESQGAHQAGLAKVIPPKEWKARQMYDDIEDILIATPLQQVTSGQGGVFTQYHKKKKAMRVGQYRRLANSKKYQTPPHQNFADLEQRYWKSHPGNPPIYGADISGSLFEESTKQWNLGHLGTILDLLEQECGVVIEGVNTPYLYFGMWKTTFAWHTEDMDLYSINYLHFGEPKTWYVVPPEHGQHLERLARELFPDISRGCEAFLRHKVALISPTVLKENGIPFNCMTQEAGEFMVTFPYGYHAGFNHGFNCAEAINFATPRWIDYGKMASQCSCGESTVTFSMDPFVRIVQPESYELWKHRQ
Tau fibril FP: blocks human tau fibril formation measured by polarization. P10636. K18 P301L tau heparin fibrillization, Alexa594 FP, 6 h. Potency, µM (doses to about 57.7 µM), hits mostly inhibitors. hit rate 0.39% among 280,000. AID 1468; further: nearly all actives have a fitted effect of over 55% in size
Target sequence (P10636 561-689 P618L limits assumed): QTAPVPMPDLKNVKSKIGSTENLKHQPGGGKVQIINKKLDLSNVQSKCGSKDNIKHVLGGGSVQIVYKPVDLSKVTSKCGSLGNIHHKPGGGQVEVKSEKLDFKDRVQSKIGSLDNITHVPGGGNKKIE
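Human tau K18 […] P301L fragment, 15 uM unlabeled plus 0.24 uM Alexa 594-labeled tau (final), with compound and 20 uM heparin in 100 mM sodium acetate pH 7; 6 hr at 37 C, then Alexa 594 FP read.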
CBFb RUNX1 block: blocks binding between human CBF-beta and RUNX1. Q01196+Q13951. AlphaScreen CBFb-His/RUNX1-biotin binding, biochemical. Potency, µM (titrated, usually from 59.8 µM), usual class: inhibitors. 230,000 tested, under 10 active. AID 1477
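CBF-beta (His) and RUNX1 (biotin), 30 nM each; 20 min preassociation; + compound, 15 min; + beads 50 ng each (Ni, streptavidin), 90 min; RT; AlphaScreen read.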
Tau fibril ThT: tau fibrillization inhibition (ThT binding). P10636. recombinant tau K18 P301L (four-repeat tau fragment), heparin-induced fibrillization, ThT fluorescence. Potency, µM (series often up to 57.4 µM), most hits filed as inhibitors. hit rate 2.1% among 270,000. AID 1460; further: nearly all actives have a fitted effect of over 55% in size
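Heparin-induced (20 uM) aggregation of recombinant human K18 P301L tau, 15 uM unlabeled with 0.24 uM labeled, pH 7 acetate buffer, 6 hr at 37 C with compound. Fibrils quantified by 30 uM ThT fluorescence after 1 hr ambient incubation.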
Hits are given with their value; i = inactive; ? = inconclusive; nt = not tested or not shown; ! = not confirmed by another sample; [ ] = another dose, or the depositor's remark. Unless noted, the call rests on the fitted dose curve; in most records, active means well fitted curve in the direction sought with a large enough effect; inconclusive means small, poorly fitted or top-dose-only effect, or another doubt; inactive means no such curve, though single readings can be large; an effect the other way counts as inactive or inconclusive.

SMILES | Tau fluor counter | Lamin A splicing | JMJD2E inh | Tau fibril FP | CBFb RUNX1 block | Tau fibril ThT
COc1cc(/C=C/c2cc(OC(C)=O)c3ccccc3n2)c(OC(C)=O)c([N+](=O)[O-])c1 | 13µM[quencher] | i | i | ? | i | 3.2µM
C/C(=N\Nc1ccc([N+](=O)[O-])cc1)c1ccc(C#N)cc1 | ? | nt | i | i | i | ?
Cc1ccc(NS(=O)(=O)c2ccc(Cl)c(C(=O)Nc3ccccc3-c3nc4ccccc4[nH]3)c2)cc1C | ? | ? | ? | 14µM | i | ?
COc1ccc(C2C(=O)N(C3CCCCCC3)CC(=O)N2CCC2=CCCCC2)cc1 (centres undefined) | i | i | nt | i | nt | i
Cc1cc(N=Nc2c(O)c3ccccc3[nH]c2=O)ccc1N=Nc1ccc(C(=O)N(C)C)cc1 | ? | nt | i | i | ? | 2.2µM
CC(=O)NNc1nc(-c2ccc(NC(C)=O)cc2)cs1 | i | i | i | i | i | i
COc1ccc(/C=N/c2c(-c3ccco3)nc3ccccn23)cc1OC | 22µM[quencher] | i | ? | ? | i | 22µM
Cc1nc2ccccc2c(=O)n1/N=C/c1ccc2ccccc2c1O | ? | nt | ? | i | i | ?
O=C(Nc1ccc(Cl)c(Cl)c1)C1=Cc2ccccc2OC1 | ? | i | ? | 15.8µM | i | ?
Cc1cc(C)cc(NC(=O)c2ccc([N+](=O)[O-])o2)c1 | i | ? | i | i | i | i
CC1(OC(=O)C2CCCC2)C(=O)C=C2C=C(c3ccsc3)N(c3ccc(CO)cc3)C=C2C1=O (centres undefined) | i[11.6 µM] | i[9.22 µM] | i[11.4 µM] | i[11.6 µM] | i[13.1 µM] | i[11.5 µM]
CC[C@@H](c1ccccc1)n1c(=O)n2n(c1=O)[C@H]1[C@H](O)[C@H]3O[C@@H]3/C(=N/OC[C@@H](O)COCc3ccco3)[C@@H]1CC2 | i[11.6 µM] | nt | nt | i[11.6 µM] | i[13.1 µM] | i[11.5 µM]
Cn1c(=O)c(NC2CCCCC2)c2c3c(cccc31)C(=O)c1ccccc1-2 | ? | nt | i | i | ? | i
O=C1CC(N2CCOCC2)=NN1c1ccc([N+](=O)[O-])cc1 | ? | nt | ? | i | i | 7.1µM
COC(=O)[C@H]1[C@H]2C[C@@H]3c4[nH]c5cc(OC)ccc5c4CCN3C[C@H]2C[C@@H](OC(=O)c2cc(OC)c(OC)c(OC)c2)[C@@H]1OC | 13µM[quencher] | ? | ? | i | ? | ?
CCn1c(O)c(N=Nc2ccc(Cl)c(C(=O)O)c2)c2ccccc21 | i | nt | i | i | i | 4.47µM
O=c1c(NCc2cccs2)nccn1-c1ccc(F)cc1 | i | nt | nt | i | nt | i
Oc1ccc(/C=C/c2nc(-c3ccccc3O)n(-c3ccccc3)n2)cc1 | 31.6µM[quencher] | ? | ? | ? | i | ?
Cc1cccc(C2CN(C)CCc3c2cc(O)c(O)c3Cl)c1 (centres undefined) | i | ? | 13µM | i | i | ?
COc1ccccc1NC(=O)CSc1nc2c(oc3ccccc32)c(=O)n1Cc1ccco1 | i | nt | nt | i | nt | i
CN(C)c1ccc(C(=S)NCc2ccco2)cc1 | ? | i | i | i | i | 10µM
COC(=O)[C@H](COC(C)(C)C)NC(=O)O[C@@H]1Cc2cc(Br)ccc2O[C@H]1c1cccc(OC)c1 | i | nt | i | i | i | i
CC(=O)c1cccc(NC(=O)c2sc(-n3nc(C)c(Cc4ccccc4)c3C)nc2C)c1 | i | i | nt | i | nt | i
COc1ccc(S(=O)(=O)NCc2cccn2Cc2cc(C)ccc2C)cc1OC | i | i | nt | i | nt | i
O=C(Nc1ccccc1C(F)(F)F)N1CC=C(c2c[nH]c3ccccc23)CC1 | 18µM[quencher] | nt | nt | i | nt | ?
SMILES | Tau fluor counter | Lamin A splicing | JMJD2E inh | Tau fibril FP | CBFb RUNX1 block | Tau fibril ThT
CC(=O)c1ccc(NC(=O)Cn2c(=O)oc3cc(S(=O)(=O)N4CCCCC4)ccc32)cc1 | i | nt | nt | i | nt | i
COc1cccc(NC(=O)Nc2cc(C(=O)O)ccc2C)c1 | i | nt | i | i | i | ?
O=C(NO)c1ccccc1O | i | ? | 10µM | i | i | i
Cc1cccc(-c2nn(C(=S)Nc3ccccc3)cc2-c2ccnc3ccccc23)n1 | nt | nt | nt | nt | i | nt
CCOc1ccc(NC(=O)CSc2nnc3scc(-c4ccccc4)n23)cc1 | i | nt | nt | i | nt | ?
Oc1ccc(N2CCN(c3ncnc4sc(-c5ccccc5)cc34)CC2)cc1 | ? | nt | 16µM | ? | i | ?
CC(Oc1ccc(Br)cc1)c1nc2c3ccccc3nc(=S)n2[nH]1 (centres undefined) | ? | nt | i | i | i | ?
O=C(NCc1ccc(Cl)cc1)c1cnc2sc(N3CCCCCC3)nn2c1=O | i | i | nt | i | nt | i
N#C/C(=C\c1ccccn1)c1nc2ccccc2s1 | 14.1µM[quencher] | ? | i | ? | i | 8.91µM
CC(=O)c1ccc(-c2ccc(/C=C(/Sc3n[nH]c(C)n3)C(=O)O)o2)cc1 | ? | nt | i | i | i | 1µM
Cc1c(C(=O)OCC2CCCCC2)[nH]c2c1C(=O)CC(c1ccccc1Cl)C2 (centres undefined) | i | nt | nt | i | nt | i
COc1ccccc1NC(=S)NNC(=O)c1nn(C)cc1Cl | i | i | 10µM | i | i | i
CCOC(=O)c1ccc(N2NC(=O)/C(=C/c3ccc(OC(=O)c4ccco4)c(OC)c3)C2=O)cc1 | ? | ? | i | i | i | 22µM
CCCC(=O)NC(NC(=S)Nc1ccc(N=Nc2ccccc2)cc1)C(Cl)(Cl)Cl (centres undefined) | ? | ? | i | ? | i | 14µM
OCc1ccnc2c(O)cccc12 | ? | ? | ? | i | i | ?
Oc1[nH]c2ccccc2c1N=Nc1nc(Nc2ccccc2)nc(N2CCOCC2)n1 | i | nt | i | i | i | nt
CN(C)c1ccc(CNC(=O)CCCN2C(=O)c3cccnc3Oc3ccc(Cl)cc32)cc1 | i | i | nt | i | nt | i
CCc1ccccc1Nc1nc2ccccc2n2cnnc12 | i | nt | nt | i | nt | i
Oc1ccc(NCc2ccc(OCc3ccccc3Cl)cc2)cc1 | 7.94µM[quencher] | nt | nt | ? | nt | 14.1µM
O=S(=O)(Nc1cc(F)ccc1F)c1ccc2[nH]c3c(c2c1)CCCCC3 | 13µM[quencher] | ? | nt | ? | nt | i
Cc1cccc(Nc2nc(N)c([N+](=O)[O-])c(NCc3ccco3)n2)c1 | ? | i | i | ? | i | ?
FC(F)(F)c1nc2ccccc2nc1N/N=C\c1ccccc1 | ? | ? | ? | i | ? | 14.1µM
CN1C(=O)/C(=C/C=C2/CCCN2C)N(C)C1=S | i | nt | i | ? | i | 20µM
